Results reported in PubChem BioAssay AID720554 (ICCB-Longwood Screening Facility, Harvard Medical School, 2013).
Screen size: about 12,000 compounds; about 45 (0.4%) were called active. No stated cut-off is given here; in the data, active means inhibition mostly above about 83% (no sharp cut-off); inactive means mostly below about 52%. The full list was thinned out, with actives kept by preference.

Key:
[1] = BmaI1 acyl-homoserine lactone synthase inhibition – biochemical, fluorescence intensity, with counterscreen (AID 720554); conditions: BmaI1 enzyme assay, measured here: counterscreen fluorescence % control, concentration not given here
[2] = test system: acyl-homoserine lactone synthase BmaI1 (Burkholderia mallei ATCC 23344); assay: as above; conditions: BmaI1 enzyme assay, stronger effect = higher value, concentration not given here

Row | SMILES | inhibition [1] | inhibition [2]
1 | COC(=O)c1ccc(C(c2c(O)ccc3ccccc23)N2CCOCC2)cc1 (stereo not given) | 11% | 18% (inactive)
2 | CCn1c(=O)c(=O)[nH]c2cc(C(=O)Nc3ccccc3N3CCOCC3)ccc21 | 19.5% | 16.5% (inactive)
3 | Cc1sc2ncnc(N3CCc4ccccc43)c2c1C | 6% | 8.5% (inactive)
4 | CCCn1c(SCCCC(=O)c2cccs2)n[nH]c1=O | -0.5% | 5.5% (inactive)
5 | Cc1cc(SCC(=O)O)n2c(nc3ccccc32)c1C#N | 1% | 20% (inactive)
6 | COc1ccccc1/C=N/OCC(=O)NCc1ccc2c(c1)OCO2 | 3.5% | 16.5% (inactive)
7 | Cc1nn(-c2ccccc2)c2c1CC(C#N)(c1ccccn1)C1CCCN21 (stereo not given) | 3% | 10% (inactive)
8 | COc1cccc(NC(=O)/C=N/O)c1 | 19.5% | 37.5% (inactive)
9 | Sc1ccc2c(c1)OCCCO2 | 3.5% | 38% (inactive)
10 | Cc1ccc(SCC(=O)NC(=O)C(C)C)cc1C | 8% | 14.5% (inactive)
11 | FC(F)(F)c1cnc(NNC(=S)NCC2CCCO2)c(Cl)c1 (stereo not given) | -1% | 51.5% (inactive)
12 | COc1cccc(N=C2NNC(C)=C(C(=O)N(C)C)S2)c1 | 13.5% | 88.5% (active)
13 | COC(=O)c1ccc(C(c2cc3c(cc2O)OCO3)N2CCN(c3ccccc3)CC2)cc1 (stereo not given) | 24% | 83% (active)
14 | COC(=O)c1cnc(N)s1 | 5% | 17% (inactive)
15 | Cn1c(CC(N)=S)nc2ccccc21 | 17% | 92.5% (active)
16 | N[C@@H](C(=O)N[C@@H]1C(=O)N2C(C(=O)O)=C(CSc3cn[nH]n3)CS[C@H]12)c1ccc(O)cc1 (tested in a mixture with another compound) | 6% | 93% (active)
17 | COc1cccc(-n2c(SC3CCOC3=O)nc3ccccc3c2=O)c1 (stereo not given) | 13.5% | 14.5% (inactive)
18 | CN1/C(=C\C=Nc2ccccc2N)C(C)(C)c2ccccc21 | -25% | -9% (inactive)
19 | COC(=O)c1ccc(-n2c(C)cc(C(=O)CN3C(=O)CN(C)C3=O)c2C)cc1 | -4.5% | 9% (inactive)
20 | O=S(=O)(c1ccc2oc(=S)n(CN3CCOCC3)c2c1)N1CCOCC1 | 4% | 99.5% (active)

Row | SMILES | inhibition [1] | inhibition [2]
21 | CN(C)S(=O)(=O)c1cccc(-c2nnc3n2CCCCC3)c1 | -2% | -4.5% (inactive)
22 | Cc1cc(C(=O)CN(Cc2ccco2)S(=O)(=O)/C=C/c2ccccc2)c(C)n1C | 0.5% | 2.5% (inactive)
23 | CC(C)Sc1nc2ccccc2n1CN1CCN(c2ccccn2)CC1 | 3% | 9% (inactive)
24 | Fc1ccccc1NC(=S)N/N=C/c1cn(-c2ccccc2)nc1-c1cc2ccccc2o1 | 2.5% | 6% (inactive)
25 | COc1ccc(C(=O)OCc2ccccc2F)c(OC)c1OC | 12.5% | 0% (inactive)
26 | COc1cc2c(cc1NC(=O)C(C)Sc1nncn1C)oc1ccccc12 (stereo not given) | -6.5% | 16.5% (inactive)
27 | NNc1nc(-c2ccccc2)c2cc(Br)ccc2n1 | 16.5% | 91% (active)
28 | O=C1NC(c2cccc(O)c2O)Nc2sc3c(c21)CCC3 (stereo not given) | 19% | 83% (active)
29 | COc1ccc(C(=O)Nc2ccc(N3CCCCC3)cc2)cc1 | -2% | 22.5% (inactive)
30 | O=C(OCC1CCCCC1)c1n[nH]c2ccccc12 | 12.5% | 30.5% (inactive)
31 | S=c1[nH]cc2ccccn12 | 5.5% | 96.5% (active)
32 | Cc1nc2ccc(NC(=O)C3CCCC3)cc2s1 | 12.5% | 14% (inactive)
33 | O=C(CCc1nc2ccccc2o1)Nc1cccc(-n2cnnn2)c1 | 6.5% | 16.5% (inactive)
34 | O=C(O)CCN(Cc1ccccc1)S(=O)(=O)c1cccs1 | 1.5% | 11% (inactive)
35 | CCC(C)N=C1NC(=O)C(CC(=O)NCc2ccccc2)S1 (stereo not given) | 8.5% | 10.5% (inactive)
36 | Cc1cc(C(=O)Cn2cnc3sccc3c2=O)c(C)n1C1CC1 | 8.5% | 16.5% (inactive)
37 | NC(=O)C1CCN(Cc2cc(=O)oc3cc(O)ccc23)CC1 | -4.5% | 5.5% (inactive)
38 | COC(=O)c1c(C)oc(C)c(C(=O)OC)c1=O | 2.5% | 1.5% (inactive)
39 | CC(=O)Nc1ccc(/C=N/N2C(=O)c3ccccc3C2=O)cc1 | 14.5% | 13% (inactive)
40 | CCn1c(C)nc2cc(C#N)ccc21 | 6% | 8% (inactive)

Row | SMILES | inhibition [1] | inhibition [2]
41 | Cc1nc(N2CCCC2)sc1C(=O)c1oc2ccccc2c1C | 17% | 20% (inactive)
42 | O=C(NCc1ccccc1)c1cccc(OCC(=O)N2CCOCC2)c1 | -11% | -13.5% (inactive)
43 | CN(C(=O)c1ccco1)C1(c2ccccc2Cl)CCCCC1=O (stereo not given) | 5.5% | 9.5% (inactive)
44 | Nc1nnc(-c2cccs2)c(=O)n1N | 70.5% | 20% (inactive)
45 | CCOc1ccccc1NC(=O)CSc1nc(O)cc(=O)n1C1CCCC1 | 5.5% | 7.5% (inactive)
46 | O=C(Nc1ccc(N2CCCCCC2)cc1)c1ccncc1 | 26.5% | 62% (inactive)
47 | CCN(CC)S(=O)(=O)c1ccc2c(c1)CCCN2 | -4% | 18% (inactive)
48 | Cc1cc(C)nc(SC2=C(Nc3ccc(O)cc3)C(=O)N(Cc3ccccc3)C2=O)n1 | 26.5% | 86.5% (active)
49 | c1cc2n[nH]nc2cn1 | -4% | 12% (inactive)
50 | CC(=O)Nc1cccc(C(=O)Nc2ccc(N3CCCCC3)cc2)c1 | 7% | 83.5% (active)
51 | Cc1ccc(S(=O)(=O)NCC(=O)OC2CCOC2=O)cc1 (stereo not given) | 4% | -3% (inactive)
52 | Cc1cc(C(=O)Cn2cc(C(F)(F)F)ccc2=O)c(C)n1Cc1ccco1 | 1% | 3% (inactive)
53 | N[C@@H](C(=O)N[C@@H]1C(=O)N2C(C(=O)O)=C(Cl)CS[C@H]12)c1ccccc1 | 4.5% | 5% (inactive)
54 | Cc1csc(C(C#N)C(=O)CSc2ccc3c(c2)OCCO3)n1 (stereo not given) | 0% | 16% (inactive)
55 | CC1CC(C)CN(C(=O)c2cc3ccccc3oc2=O)C1 (stereo not given) | 9% | 8.5% (inactive)
56 | CC(=O)NCCc1ccc(-c2csc(N)n2)cc1 | 41% | 24% (inactive)
57 | Cc1csc(Cc2nc3ccccc3n2C)n1 | 8% | 16% (inactive)
58 | N#CCC(=O)Nc1ccc(C(=O)NCc2ccccc2)cc1 | 21.5% | 29.5% (inactive)
59 | CCOC(=O)C(Sc1n[nH]c(N)n1)c1ccccc1 (stereo not given) | 13.5% | 15.5% (inactive)
60 | CC(C)c1nc(C#N)c(NCc2cccnc2)o1 | 16.5% | 31% (inactive)
